Laboratory results as given in PubChem BioAssay (EPA / NIEHS).
The source made the active and inactive calls. How the source made its calls: active means hit-call score of the fitted dose curve at least 0.9, where 1 is the maximum; inactive means score below 0.9.

Experiments:
Conditions in all cases: mRNA level, 48 h; actives raise or lower the signal
[1] = read-out: growth arrest and DNA damage 45 (GADD45G), GADD45G (gene 10912); assay: LTEA_HepaRG_GADD45G: Life Technologies and Expression Analysis (LTEA) Assay for growth arrest and DNA damage 45 (GADD45G) using HepaRG (AID 2283499)
In short: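 Human hepatic HepaRG line treated 48 h with chemicals (eight concentrations, half-log steps from 100 uM); transcript induction or repression of GADD45G scored by qRT-PCR versus DMSO vehicle.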

[2] = read-out: Glutamate-cysteine ligase regulatory (GCLM), GCLM (gene 2730); assay: LTEA_HepaRG_GCLM: Life Technologies and Expression Analysis (LTEA) Assay for Glutamate-cysteine ligase regulatory (GCLM) using HepaRG (AID 2283500)
In short: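 Differentiated human HepaRG cells exposed 48 h in serum-free induction medium to 8-point half-log concentrations (top 100 uM, 0.5% DMSO), in duplicate. GCLM mRNA quantified by qRT-PCR, normalized to ACTB, GAPDH, POLR2A; bidirectional fitting versus DMSO.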

[3] = read-out: Glutathione S-transferase M3 (GSTM3), GSTM3 (gene 2947); assay: LTEA_HepaRG_GSTM3: Life Technologies and Expression Analysis (LTEA) Assay for Glutathione S-transferase M3 (GSTM3) using HepaRG (AID 2283501)
In short: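 Changes in GSTM3 expression, an oxidative-stress marker, were scored by bidirectional curve fitting against 0.5% DMSO vehicle. Human HepaRG cultures received chemicals for 48 h in duplicate, highest concentration 100 uM with half-log dilutions.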

[4] = read-out: Heat shock 70 kDa protein 1 (HSPA1A), gene 3303; assay: LTEA_HepaRG_HSPA1A: Life Technologies and Expression Analysis (LTEA) Assay for Heat shock 70 kDa protein 1 (HSPA1A) using HepaRG (AID 2283502)
In short: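 Differentiated human HepaRG cells in serum-free induction medium were exposed in duplicate for 48 h to eight concentrations (top 100 uM, half-log steps, 0.5% DMSO). HSPA1A mRNA was quantified by qRT-PCR, normalized to ACTB, GAPDH and POLR2A, and fitted bidirectionally against DMSO.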

[5] = read-out: Hypoxia-inducible factor 1-alpha (Homo sapiens) (UniProt Q16665); assay: LTEA_HepaRG_HIF1A: Life Technologies and Expression Analysis (LTEA) Assay for Hypoxia-inducible factor 1 (HIF1A) Trancription factor using HepaRG (AID 2283503)
In short: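 HepaRG, 48 h exposure, 8-pt half-log series from 100 uM, 0.5% DMSO vehicle, duplicates. Readout: HIF1A transcript by qRT-PCR (Fluidigm array), housekeeping-normalised. Bidirectional curve fit vs DMSO baseline.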

[6] = read-out: 3-Hydroxy-3-Methylglutaryl-CoA Synthase 2 (HMGCS2), HMGCS2 (gene 3158); assay: LTEA_HepaRG_HMGCS2: Life Technologies and Expression Analysis (LTEA) Assay for 3-Hydroxy-3-Methylglutaryl-CoA Synthase 2 (HMGCS2) using HepaRG (AID 2283504)
In short: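 Expression of HMGCS2 in human HepaRG liver cells is measured by qRT-PCR 48 h after dosing (highest 100 uM, half-log series, 0.5% DMSO). Values come from bidirectional concentration-response fitting with DMSO as baseline.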

[7] = read-out: HGF (gene 3082); assay: LTEA_HepaRG_HGF: Life Technologies and Expression Analysis (LTEA) Assay for Hepatocyte Growth Facto (HGF) using HepaRG (AID 2283505)
In short: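 Gain or loss of HGF mRNA in human HepaRG liver cells after 48 h chemical exposure; eight concentrations up to 100 uM with 0.5% DMSO vehicle, quantified by TaqMan qRT-PCR.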

[8] = read-out: Insulin Like Growth Factor 1 (IGF1), IGF1 (gene 3479); assay: LTEA_HepaRG_IGF1: Life Technologies and Expression Analysis (LTEA) Assay for Insulin Like Growth Factor 1 (IGF1) using HepaRG (AID 2283506)
In short: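 Differentiated human HepaRG cells were dosed for 48 h in serum-free induction medium with 0.5% DMSO, eight half-log concentrations up to 100 uM, in duplicate. IGF1 mRNA was quantified by qRT-PCR normalized to ACTB, GAPDH, POLR2A; bidirectional fitting versus DMSO.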

[9] = read-out: Intercellular Adhesion Molecule 1 (ICAM1), ICAM1 (gene 3383); assay: LTEA_HepaRG_ICAM1: Life Technologies and Expression Analysis (LTEA) Assay for Intercellular Adhesion Molecule 1 (ICAM1) using HepaRG (AID 2283507)
In short: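 Gain or loss of transcript in HepaRG hepatic cells is quantified by qRT-PCR after 48 h chemical exposure (up to 100 uM, half-log steps), with DMSO as baseline.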

[10] = read-out: Insulin-like growth factor-binding protein 1 (IGFBP1), IGFBP1 (gene 3484); assay: LTEA_HepaRG_IGFBP1: Life Technologies and Expression Analysis (LTEA) Assay for Insulin-like growth factor-binding protein 1 (IGFBP1) using HepaRG (AID 2283508)
In short: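 mRNA induction or loss was quantified by qRT-PCR after 48 h chemical exposure of human HepaRG cells, with 0.5% DMSO as vehicle and baseline. Concentration-response over eight points up to 100 uM.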

[11] = read-out: Interleukin 6 (IL6), IL6 (gene 3569); assay: LTEA_HepaRG_IL6: Life Technologies and Expression Analysis (LTEA) Assay for Interleukin 6 (IL6) using HepaRG (AID 2283509)
In short: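 Differentiated human HepaRG cells, plated 48 h then switched to serum-free induction medium, were exposed in duplicate for 48 h to eight half-log concentrations up to 100 uM in 0.5% DMSO. IL6 mRNA measured by qRT-PCR, normalized to ACTB/GAPDH/POLR2A.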

[12] = read-out: Interleukin 6 Receptor (IL6R), IL6R (gene 3570); assay: LTEA_HepaRG_IL6R: Life Technologies and Expression Analysis (LTEA) Assay for Interleukin 6 Receptor (IL6R) using HepaRG (AID 2283510);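 on AC50: TaqMan qRT-PCR signal normalized to ACTB GAPDH and POLR2A housekeeping genes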
In short: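 Differentiated human HepaRG cells, plated 48 h then switched to serum-free induction medium, were dosed in duplicate for 48 h at eight half-log concentrations up to 100 uM in 0.5% DMSO. IL6R mRNA quantified by qRT-PCR, normalized to ACTB/GAPDH/POLR2A; bidirectional fit versus DMSO.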

[13] = read-out: Potassium channel subfamily K member 1 (KCNK1), KCNK1 (gene 3775); assay: LTEA_HepaRG_KCNK1: Life Technologies and Expression Analysis (LTEA) Assay for Potassium channel subfamily K member 1 (KCNK1) using HepaRG (AID 2283511)
In short: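 Differentiated human HepaRG cells in serum-free induction medium were exposed in duplicate for 48 h to 8 half-log concentrations up to 100 uM in 0.5% DMSO. KCNK1 mRNA was measured by TaqMan qRT-PCR, normalized to ACTB, GAPDH and POLR2A, and fitted bidirectionally versus DMSO.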

[14] = read-out: Keratin 19 (KRT19), KRT19 (gene 3880); assay: LTEA_HepaRG_KRT19: Life Technologies and Expression Analysis (LTEA) Assay for Keratin 19 (KRT19) using HepaRG (AID 2283512)
In short: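 Gene-expression endpoint in the human liver line HepaRG after 48 h exposure to up to 100 uM test chemical with 0.5% DMSO vehicle; KRT19 mRNA by qRT-PCR, analyzed bidirectionally versus DMSO.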

[15] = read-out: JUN Transcription Factor, JUN (gene 3725); assay: LTEA_HepaRG_JUN: Life Technologies and Expression Analysis (LTEA) Assay for JUN Transcription Factor using HepaRG (AID 2283513)
In short: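 Differentiated HepaRG cells were exposed to chemicals for 48 h in serum-free induction medium, 8 concentrations from 100 uM in half-log steps, 0.5% DMSO vehicle, in duplicate. JUN mRNA was quantified by TaqMan qRT-PCR, normalized to ACTB, GAPDH, POLR2A.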

[16] = read-out: Lipase C (LIPC), LIPC (gene 3990); assay: LTEA_HepaRG_LIPC: Life Technologies and Expression Analysis (LTEA) Assay for Lipase C (LIPC) using HepaRG (AID 2283514)
In short: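 Differentiated human HepaRG cells in serum-free induction medium were exposed in duplicate for 48 h to eight concentrations (top 100 uM, half-log steps, 0.5% DMSO). LIPC mRNA was quantified by TaqMan qRT-PCR, normalized to ACTB, GAPDH and POLR2A, with bidirectional fitting versus DMSO.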

[17] = read-out: Lipoprotein lipase (LPL), LPL (gene 4023); assay: LTEA_HepaRG_LPL: Life Technologies and Expression Analysis (LTEA) Assay for Lipoprotein lipase (LPL) using HepaRG (AID 2283515)
In short: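 Differentiated human HepaRG cells in serum-free induction medium were exposed in duplicate for 48 h to eight half-log concentrations (top 100 uM) in 0.5% DMSO. LPL mRNA was quantified by TaqMan qRT-PCR, normalized to ACTB, GAPDH and POLR2A.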

[18] = read-out: MicroRNA 122 (MIR122), gene 406906; assay: LTEA_HepaRG_MIR122: Life Technologies and Expression Analysis (LTEA) Assay for MicroRNA 122 (MIR122) using HepaRG (AID 2283516); further: the transcript read is the microRNA miR-122
In short: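 Differentiated human HepaRG cells were exposed 48 h in serum-free induction medium to eight half-log concentrations (top 100 uM, 0.5% DMSO). Transcript level was measured by TaqMan qRT-PCR, normalized to ACTB, GAPDH and POLR2A, and fitted bidirectionally versus DMSO.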

[19] = read-out: matrix metalloproteinase-10 (MMP10), MMP10 (gene 4319); assay: LTEA_HepaRG_MMP10: Life Technologies and Expression Analysis (LTEA) Assay for matrix metalloproteinase-10 (MMP10) using HepaRG (AID 2283517)
In short: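 HepaRG, collagen I, ~100,000 cells/well; serum-free induction medium; 48 h exposure, duplicate, 8-pt half-log to 100 uM, 0.5% DMSO. Readout: TaqMan qRT-PCR, normalized to ACTB/GAPDH/POLR2A; bidirectional fit vs DMSO.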

[20] = read-out: MYC, MYC (gene 4609); assay: LTEA_HepaRG_MYC: Life Technologies and Expression Analysis (LTEA) Assay for MYC using HepaRG (AID 2283518)
In short: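 Cells are thawed, plated and cultured 48 h, then treated for 48 h with test chemicals (eight half-log concentrations from 100 uM, 0.5% DMSO vehicle). RNA is isolated and MYC expression quantified by qRT-PCR against three housekeeping genes.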

Measured: AC50

Sequence of Hypoxia-inducible factor 1-alpha (Homo sapiens) (Q16665 whole entry, looked up): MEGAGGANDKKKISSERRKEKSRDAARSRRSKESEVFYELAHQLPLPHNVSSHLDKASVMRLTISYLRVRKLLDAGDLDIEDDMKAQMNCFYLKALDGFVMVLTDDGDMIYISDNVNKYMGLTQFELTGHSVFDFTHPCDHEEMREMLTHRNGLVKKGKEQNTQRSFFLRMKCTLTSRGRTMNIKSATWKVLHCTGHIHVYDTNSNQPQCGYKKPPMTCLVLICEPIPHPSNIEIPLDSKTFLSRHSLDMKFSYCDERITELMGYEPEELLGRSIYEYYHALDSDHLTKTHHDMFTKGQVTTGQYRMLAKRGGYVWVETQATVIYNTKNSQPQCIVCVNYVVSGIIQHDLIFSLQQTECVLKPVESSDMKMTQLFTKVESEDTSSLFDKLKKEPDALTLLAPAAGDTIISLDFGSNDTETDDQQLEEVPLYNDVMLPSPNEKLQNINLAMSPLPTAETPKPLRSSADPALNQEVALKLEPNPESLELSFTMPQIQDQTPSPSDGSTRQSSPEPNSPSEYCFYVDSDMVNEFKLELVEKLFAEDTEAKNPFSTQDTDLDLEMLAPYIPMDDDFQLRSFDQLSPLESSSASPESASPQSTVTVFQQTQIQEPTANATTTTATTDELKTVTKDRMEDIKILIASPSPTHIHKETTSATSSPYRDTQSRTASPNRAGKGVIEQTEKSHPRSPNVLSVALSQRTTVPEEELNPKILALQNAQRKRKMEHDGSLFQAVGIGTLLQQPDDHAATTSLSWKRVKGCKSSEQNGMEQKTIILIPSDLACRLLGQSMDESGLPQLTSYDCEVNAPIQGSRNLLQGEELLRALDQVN

Nc1ccccc1N
inactive: [2] | [3] | [5] | [7] | [9] | [11] | [13] | [15] | [19]
active: [1] 67.7 µM | [4] 50 µM | [6] 74 µM | [8] 66.8 µM | [10] 13.4 µM | [12] 72.3 µM | [14] 3.62 µM | [16] 62.7 µM | [17] 50 µM | [18] 71.4 µM | [20] 7.08 µM

O=C(O)Cc1ccccc1Nc1c(Cl)cccc1Cl
active: [8] 16.5 µM
inactive: all other assays above

COCCOCCOC
active: [2] 0.925 µM | [3] 2.14 µM | [5] 9.92 µM | [7] 1.5 µM | [9] 0.87 µM | [10] 0.683 µM | [15] 0.582 µM | [16] 0.983 µM | [17] 1.21 µM | [20] 0.966 µM
inactive: [1] | [4] | [6] | [8] | [11] | [12] | [13] | [14] | [18] | [19]

CN1CCN(Cc2cc(-c3ccc4[nH]c(=O)oc4c3)co2)[C@@H](c2ccc(F)cc2)C1
active: [1] 71.9 µM | [11] 50 µM | [14] 23.9 µM
inactive: all other assays above

COc1ccc(C)cc1N
not listed: [5]
inactive: all other assays above

CC(C)c1ccc(C(=O)N=C(N)N)cc1S(C)(=O)=O
active: [2] 0.441 µM | [3] 0.446 µM | [4] 7.39 µM | [7] 7.39 µM | [8] 0.362 µM | [9] 0.388 µM | [10] 0.266 µM | [12] 0.276 µM | [13] 0.377 µM | [15] 0.395 µM | [16] 0.607 µM | [17] 0.31 µM | [18] 0.334 µM | [19] 67.9 µM | [20] 0.343 µM
inactive: [1] | [5] | [6] | [11] | [14]

CCCCCCCCCCC
not listed: [5]
inactive: all other assays above

Cc1nc(C)nc(N2C[C@@H](C)N(c3ccnc([C@@H](C)O)n3)[C@@H](C)C2)n1
active: [7] 15.3 µM
not listed: [16]
inactive: all other assays above

Cc1cc(=O)[nH]c(=S)[nH]1
not listed: [5]
inactive: all other assays above

Cc1ccccc1Cl
inactive: all assays above

O=[N+]([O-])C(CO)(CO)CO
not listed: [5]
inactive: all other assays above

FC(F)(F)C(F)(F)C(F)(F)C(F)(F)C(F)(F)C(F)(F)CCI
not listed: [5]
inactive: all other assays above

O=C(O)CCCCC(=O)O
not listed: [5]
inactive: all other assays above
